Assay outcomes as filed in PubChem BioAssay.
Only some compounds are listed: those with a hit (about 2% of all), similar ones and a draw of the others.
STK33 kin inh = human STK33 kinase inhibition. Q9BYT3. ADP-Glo luminescence, MBP substrate. inhibition, % at 12.5 µM. 27,000 tested, 0.44% active. AID 2322; in the data active = inhibition above about 20%; inconclusive = no clear call, values can overlap the other calls
mut p53 react = restores mutant p53 pathway signaling in SW480 cells | SW480 PUMA-promoter luciferase, p53 mutant reactivation | activation, % at 9.98 µM | 28,000 tested, 1.5% active | AID 624151; in the data active = activation above about 52%; inconclusive = no clear call, values can overlap the other calls
ID4 binder = binders of human ID4 protein. P47928. calls only. AID 624137. small molecule microarray, Flag-ID4 binding, fluorescence F/B. 31,000 tested, 1.2% active; call rule not given here;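 also: a binder raises fluorescence above local background on the spot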
Target sequence (P47928 whole entry, looked up): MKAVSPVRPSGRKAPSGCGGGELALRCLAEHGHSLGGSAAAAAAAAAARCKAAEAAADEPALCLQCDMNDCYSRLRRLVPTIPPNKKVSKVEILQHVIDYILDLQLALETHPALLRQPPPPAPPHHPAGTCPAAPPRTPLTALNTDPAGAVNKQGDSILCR
Each line names hits and unclear results; the compound was inactive in the other large screens.

CCOC(=O)c1ccc(COC(=O)c2cc3ccccc3cc2O)o1	none
Cc1ccc(-c2cc(C(=O)NCCCN3CCOCC3)no2)cc1	none
CS(=O)(=O)N(CC(=O)Nc1c(F)cccc1F)c1cccc(Br)c1	none
CC(=O)c1cccc(NC(=O)C2CCCN(S(=O)(=O)c3ccccc3)C2)c1 (centres undefined)	ID4 binder active
CCN(CC(=O)Nc1ccc(Cl)c(C(F)(F)F)c1)S(=O)(=O)c1ccc(C)cc1	none
COc1ccc(OC)c(Nc2ncnc3c2cnn3-c2ccccc2)c1	mut p53 react inconclusive
C[C@H]1CN([C@@H](C)CO)C(=O)c2cc(C3=CCCC3)cnc2O[C@@H]1CN(C)S(C)(=O)=O	none (no result: STK33 kin inh)
CCc1nc(SCC(=O)Nc2cccc(Cl)c2)n[nH]1	none
CC(C)(C)NC(=O)[C@H]1C[C@H]2CCCC[C@H]2CN1C(=O)C12CC3CC(CC(C3)C1)C2	none (no result: mut p53 react, ID4 binder)
O=C(O)CCc1nn2c3ccccc3n(CCN3CCCCC3)c2nc1=O	ID4 binder active
Cn1cnc2nc(NCCO)nc(NCc3ccccc3)c21	none
O=C(COc1ccc([N+](=O)[O-])cc1)Nc1cccc(O)c1	mut p53 react 117
Cc1cccc(-c2nc3cc(NC(=O)COc4ccccc4)ccc3o2)c1	none
COc1c(Cc2ccccc2O)c(O)c(Cc2ccccc2O)c(O)c1C(=O)CCc1ccccc1	none (no result: mut p53 react, ID4 binder)
O=C1CC(CSc2ccc(Cl)cc2)=NN1c1nc2ccccc2s1	none (no result: mut p53 react, ID4 binder)
COc1cccc2cc(C(=O)NCc3ccccn3)c(=O)oc12	mut p53 react 84.2
Cc1cc(C)cc(NC(=O)COc2ccc(N3CC(C(N)=O)CC3=O)cc2)c1 (centres undefined)	none
COC(=O)CNc1c(F)c(F)nc(F)c1F	none (no result: STK33 kin inh)
CSc1cccc(NC(=O)CSc2nnc(-c3cccc(C)c3)o2)c1	mut p53 react 103
CC(C)(C)NC(=O)Cn1cc(C(=O)c2ccco2)c2ccccc21	none
COCC1=C2[C@@H](c3ccccc3)OB(O)C[C@@H]2n2c(=O)n(-c3ccccc3)c(=O)n2C1	none (no result: STK33 kin inh, mut p53 react)
CS(=O)(=O)N(CC(=O)Nc1ccc(C(F)(F)F)cc1)c1ccc(Oc2ccccc2)cc1	none
C[C@H]1CN([C@@H](C)CO)C(=O)c2cc(C3=CCCCC3)cnc2O[C@H]1CN(C)S(=O)(=O)c1cn(C)cn1	ID4 binder active (no result: STK33 kin inh)
O=C(CS)NCCCCCCNC(=O)[C@H]1C[C@H]2C(=O)NCC(=O)N2[C@H]1c1cccc(OCCO)c1	none (no result: mut p53 react, ID4 binder)
Cc1ccc2nc(-c3ccc(C)c(NC(=O)COc4ccc([N+](=O)[O-])cc4)c3)oc2c1	mut p53 react 91
COc1ccc(-c2c(C(F)(F)F)oc3cc(OCC(=O)Nc4ccc(C)cc4)ccc3c2=O)cc1OC	none
Cc1ccc(NC(=O)COc2ccc(C(C)(C)C)cc2Br)c([N+](=O)[O-])c1	none
Cc1nc(SCC(=O)Nc2cccc(C(=O)O)c2)[nH]c(=O)c1C	none
Cc1cc(F)c(Nc2ncnc3cc(OCc4ccccc4)ccc23)cc1O	none (no result: STK33 kin inh)
COc1ccc(/C=C/C(=O)CC(=O)/C=C/c2cccc(O)c2OC)cc1O	STK33 kin inh 123 (no result: ID4 binder)
NC(=O)C1CCCN(/[N+]([O-])=N/OCCBr)C1 (centres undefined)	ID4 binder active (no result: STK33 kin inh, mut p53 react)
